Laboratory results from PubChem BioAssay (Tox21).
Unmarked numbers belong to inactive results. Records with an inconclusive call do not appear. A call without a number means that no potency is given here. Active and inactive are the calls of the source. Unless noted, the call rests on the fitted dose curve; in most records, active means well fitted curve in the direction sought with a large enough effect in the repeat runs; inconclusive means weak or mixed curves; inactive means no such curve, though single readings can be large; an effect the other way counts as inactive or inconclusive.

Experiments:
[1] = qHTS assay to identify small molecule antagonists of the estrogen related receptor (ERR) signaling pathway from Tox21 library - cell viability counter screen (AID 1224834); further: nearly all actives have a fitted effect of over 30% in size
In short: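 After 17.5 h of compound exposure at 37 C, ERR cells are incubated with CellTiter-Fluor for 30 min and fluorescence intensity serves as the viability measure.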

[2] = biological target: Luciferin 4-monooxygenase (Photinus pyralis) (UniProt P08659); assay: qHTS assay to identify small molecule inhibitors of firefly luciferase (AID 1224835); further: nearly all actives have a fitted effect of over 25% in size; further: potency means the concentration at half of the fitted maximal effect
In short: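 Biochemical qHTS: compounds run as interplate titrations against purified firefly enzyme, with D-luciferin and ATP each at its KM concentration. Light output recorded by CCD imaging.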

[3] = qHTS assay to identify small molecule agonists of the constitutive androstane receptor (CAR) signaling pathway - cell viability counter screen (AID 1224836); further: nearly all actives have a fitted effect of over 45% in size
In short: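 HepG2 cells stably carrying hCAR and a CYP2B6-2.2kb reporter were plated 4 h, then given compounds at 15 concentrations plus PK11195 (final 0.75 uM). After 23 h at 37 C, viability was read by CellTiter-Fluor fluorescence.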

[4] = qHTS assay to identify small molecule antagonists of the constitutive androstane receptor (CAR) signaling pathway - cell viability counter screen (AID 1224837); further: nearly all actives have a fitted effect of over 45% in size
In short: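 Counter screen run in HepG2-CYP2B6-hCAR cells: 4 hr settle, compound titration (15 concentrations) with 50 nM CITCO, 23 hr at 37 C/5% CO2, CellTiter-Fluor fluorescence.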

[5] = biological target: Nuclear receptor subfamily 1 group I member 3 (Homo sapiens) (UniProt Q14994); assay: qHTS assay to identify small molecule antagonists of the constitutive androstane receptor (CAR) signaling pathway (AID 1224838); further: nearly all actives have a fitted effect of over 40% in size
In short: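 Cell line: HepG2 double-stable for hCAR and CYP2B6-2.2kb reporter. Agonist: CITCO, 50 nM final. Compounds: 15 concentrations, 24 h, 37 C. Detection: ONE-Glo luminescence.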

[6] = biological target: Nuclear receptor subfamily 1 group I member 3 (Homo sapiens) (UniProt Q14994); assay: qHTS assay to identify small molecule agonists of the constitutive androstane receptor (CAR) signaling pathway (AID 1224839); further: nearly all actives have a fitted effect of over 15% in size; further: potency means the concentration at half of the fitted maximal effect;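 on activation: HepG2 cells stably carrying human CAR and a CYP2B6 luciferase reporter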
In short: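 HepG2 cells stably expressing hCAR and a CYP2B6-2.2kb luciferase reporter were treated with compounds at 15 concentrations plus 0.75 uM PK11195 (final) for 24 h at 37 C; luminescence was read after ONE-Glo addition.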

[7] = qHTS assay to identify small molecule antagonists of the estrogen related receptor signaling pathway with the pleiotropic PPARgamma coactivator (PGC) from Tox21 10K library - cell viability counter screen (AID 1224840; active means well fitted cell-killing curve with a large enough effect in the repeat runs, not every such curve was filed as active; further: nearly all actives have a fitted effect of over 40% in size)
In short: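 Following seeding of 2,000 PGC/ERR cells/well and 6 hours' incubation, test compounds were delivered in DMSO. The plates then sat 17.5 hours at 37 C before a fluorogenic live-cell protease reagent (CellTiter-Fluor) was read after 30 min.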

[8] = qHTS assay to identify small molecule antagonists of the estrogen related receptor signaling pathway with the pleiotropic PPARgamma coactivator (PGC) from Tox21 10K library (AID 1224841; call rule not given here; further: actives are mostly falling curves and most rising ones were filed inactive; nearly all actives have a fitted effect of over 50% in size)
In short: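 qHTS antagonist format: PGC/ERR cells, 2k/well, compound in DMSO by pin transfer after 6 h attachment, 18 h treatment at 37 C, One-Glo luminescence read at 30 min.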

[9] = qHTS assay to identify small molecule agonists of the estrogen related receptor signaling pathway with the pleiotropic PPARgamma coactivator (PGC) from Tox21 10K library (AID 1224842); further: nearly all actives have a fitted effect of over 15% in size
In short: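 PGC/ERR reporter cell line, 2,000 cells per well, incubated 6 h at 37 C before 23 nL compound in DMSO was added. After 18 h at 37 C, One-Glo luminescence read following 30 min at room temperature.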

[10] = biological target: Thyrotropin receptor (Homo sapiens) (UniProt P16473); assay: qHTS assay to identify small molecule agonists of the thyroid stimulating hormone receptor (TSHR) signaling pathway (AID 1224843; calls by dose curve; further: nearly all actives have a fitted effect of over 45% in size)
In short: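 TSHR-HEK293 cells in agonist mode, 30 min room-temperature step, then cAMP measured by competitive HTRF (cAMP-d2 with anti-cAMP cryptate) after 1 h at room temperature. Tested at 15 concentrations in triplicate.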

[11] = qHTS assay to identify small molecule agonists of the hypoxia (HIF-1) signaling pathway - cell viability counter screen (AID 1224844; calls by dose curve; further: nearly all actives have a fitted effect of over 50% in size)
In short: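 Cells (HRE-bla ME-180, 2,000 per well) sat 5 hrs at 37C, got compound for 17 hrs, were read for CCF4-AM FRET, and were finally lysed with CellTiter-Glo for a 30 min room-temperature luminescence read.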

[12] = qHTS assay to identify small molecule agonists of H2AX (AID 1224845; active means well fitted activation curve with a large enough effect in the signal ratio in the repeat runs, not every such curve was filed as active; the % refers to the signal ratio)
In short: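 Wild-type CHO-K1 cells, plated overnight, exposed 3hr at 37C to 15 concentrations (0.76% DMSO final). Lysed, then HTRF anti-pH2AX (S139) cryptate and anti-H2AX-d2 antibodies, 24 hr room temperature; 665/620 nm emission read.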

[13] = qHTS assay to identify small molecule agonists of H2AX - cell viability counter screen (AID 1224847; calls by dose curve; further: top concentration of the series differs between compounds; nearly all actives have a fitted effect of over 30% in size)
In short: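 Wild-type CHO-K1 cells (10% FBS medium) were plated overnight at 37C, exposed to compounds at 15 concentrations for 3 hr at 37C (0.76% DMSO final), and viability was read as CellTiter-Glo luminescence after 30 min at room temperature.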

[14] = qHTS assay to identify small molecule antagonists of the estrogen related receptor (ERR) signaling pathway from Tox21 library (AID 1224848); further: nearly all actives have a fitted effect of over 50% in size
In short: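 ERR reporter cell line (from NTP) seeded 2,000 cells/well, rested 6 h at 37 C/5% CO2, then pin-dosed with compounds in DMSO. After 18 h at 37 C, ONE-Glo added; luminescence read after 30 min at room temperature.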

[15] = qHTS assay to identify small molecule agonists of the estrogen related receptor (ERR) signaling pathway from Tox21 library (AID 1224849; calls by dose curve; further: nearly all actives have a fitted effect of over 15% in size); conditions: ERR reporter cell line, ONE-Glo luciferase, 18 h; at 92.4 µM (top of the series) unless noted
In short: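 Screening used an NTP-provided ERR luciferase cell line. Compounds in DMSO were added 6 h after seeding and left 18 h at 37 C before a 30 min ONE-Glo step and luminescence reading.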

[16] = qHTS RealTime-Glo MT Cell Viability Assay in HepG2 cells - 24 hour (AID 1224867); further: nearly all actives have a fitted effect of over 50% in size
In short: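 Cell number in HepG2 cultures estimated from NanoLuc luminescence generated by metabolic reduction of a prosubstrate by living cells. The homogeneous, nonlytic format allowed repeated reads at 0, 8, 16, 24, 32 and 40 h of compound exposure.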

[17] = A CellTox Green Cytotoxicity Assay to monitor cytotoxicity in HEK293 cells - 0 hour (AID 1224869); further: nearly all actives have a fitted effect of over 50% in size; further: potency means the concentration at half of the fitted maximal effect
In short: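 Fluorescence intensity, read at 0, 8, 16, 24, 32 and 40 h of compound treatment, reflected dye binding to DNA of dead HEK293 cells; compounds (23 nL, DMSO) were added 5 h after plating cells with reagent.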

[18] = qHTS RealTime-Glo MT Cell Viability Assay in HepG2 cells - 40 hour (AID 1224870); further: nearly all actives have a fitted effect of over 50% in size
In short: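 HepG2 cells (600/well) mixed with RealTime-Glo MT reagent, settled 5 h at 37 C/5% CO2 before compound addition. Nonlytic NanoLuc luminescence from viable-cell prosubstrate reduction read repeatedly during 40 h treatment at 37 C.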

[19] = qHTS assay to identify small molecule agonists of the hypoxia (HIF-1) signaling pathway (AID 1224846; active means well fitted activation curve with a large enough effect in the signal ratio in the repeat runs, not every such curve was filed as active; the % refers to the signal ratio)
In short: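 A low-serum medium (0.5% dialyzed FBS) holding 2,000 HRE-bla ME-180 cells per well is preincubated for 5 hrs, dosed with compounds by pintool, and kept a further 17 hrs at 37C, 5% CO2 before CCF4-AM FRET detection of beta-lactamase.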

[20] = qHTS RealTime-Glo MT Cell Viability Assay in HEK293 cells - 32 hour (AID 1224868)
In short: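 Homogeneous bioluminescent viability format in HEK293 cells (600 cells/well). Following 5 h at 37 C/5% CO2, 23 nL compound was pintooled; the signal was measured repeatedly during 40 h incubation.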

Sequence of Nuclear receptor subfamily 1 group I member 3 (Homo sapiens) (Q14994 whole entry, looked up): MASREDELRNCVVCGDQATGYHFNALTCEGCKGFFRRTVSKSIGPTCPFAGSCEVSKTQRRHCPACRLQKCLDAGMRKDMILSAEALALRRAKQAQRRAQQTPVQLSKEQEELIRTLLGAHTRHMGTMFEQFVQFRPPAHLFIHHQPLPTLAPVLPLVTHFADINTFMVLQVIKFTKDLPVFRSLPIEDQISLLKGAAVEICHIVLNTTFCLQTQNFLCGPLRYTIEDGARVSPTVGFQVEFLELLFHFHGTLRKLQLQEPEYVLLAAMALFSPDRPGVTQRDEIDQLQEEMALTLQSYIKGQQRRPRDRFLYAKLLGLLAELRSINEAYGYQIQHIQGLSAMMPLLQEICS
Sequence of Thyrotropin receptor (Homo sapiens) (P16473 whole entry, looked up): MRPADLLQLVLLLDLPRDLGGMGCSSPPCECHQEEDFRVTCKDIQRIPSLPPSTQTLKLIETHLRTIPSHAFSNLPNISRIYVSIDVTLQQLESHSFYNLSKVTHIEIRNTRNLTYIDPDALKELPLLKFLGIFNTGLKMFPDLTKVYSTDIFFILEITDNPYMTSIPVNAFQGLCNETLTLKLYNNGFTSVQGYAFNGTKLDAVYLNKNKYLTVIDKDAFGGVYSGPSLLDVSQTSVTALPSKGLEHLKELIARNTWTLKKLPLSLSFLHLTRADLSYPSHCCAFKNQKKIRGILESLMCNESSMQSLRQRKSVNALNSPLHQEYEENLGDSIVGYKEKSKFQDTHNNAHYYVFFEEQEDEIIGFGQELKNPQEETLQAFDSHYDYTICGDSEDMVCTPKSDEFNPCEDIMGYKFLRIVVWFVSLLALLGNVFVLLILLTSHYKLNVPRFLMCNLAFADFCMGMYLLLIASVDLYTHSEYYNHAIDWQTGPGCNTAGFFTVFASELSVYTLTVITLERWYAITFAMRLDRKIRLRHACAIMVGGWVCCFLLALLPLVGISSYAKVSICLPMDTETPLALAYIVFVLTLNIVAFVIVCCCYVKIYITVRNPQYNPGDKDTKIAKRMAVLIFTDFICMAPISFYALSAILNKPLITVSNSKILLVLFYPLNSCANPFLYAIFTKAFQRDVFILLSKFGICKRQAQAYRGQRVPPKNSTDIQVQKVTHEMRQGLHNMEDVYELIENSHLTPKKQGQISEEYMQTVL
Sequence of Luciferin 4-monooxygenase (Photinus pyralis) (P08659 whole entry, looked up): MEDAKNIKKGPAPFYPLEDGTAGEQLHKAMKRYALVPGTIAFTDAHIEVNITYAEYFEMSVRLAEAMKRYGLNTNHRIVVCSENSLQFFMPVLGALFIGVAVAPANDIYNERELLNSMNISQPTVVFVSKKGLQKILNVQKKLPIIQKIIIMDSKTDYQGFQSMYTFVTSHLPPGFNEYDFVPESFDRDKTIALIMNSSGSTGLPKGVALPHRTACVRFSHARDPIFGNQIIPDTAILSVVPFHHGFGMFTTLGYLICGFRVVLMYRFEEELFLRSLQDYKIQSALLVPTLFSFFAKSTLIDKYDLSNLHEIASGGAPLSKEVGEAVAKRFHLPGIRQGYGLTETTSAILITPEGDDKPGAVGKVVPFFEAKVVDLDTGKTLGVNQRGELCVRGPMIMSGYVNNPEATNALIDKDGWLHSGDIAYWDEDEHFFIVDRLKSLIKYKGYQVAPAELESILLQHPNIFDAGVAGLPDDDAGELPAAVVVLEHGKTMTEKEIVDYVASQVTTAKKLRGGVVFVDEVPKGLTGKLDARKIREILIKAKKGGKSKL

Row | Compound | Potency [1] | Potency [2] | Potency [3] | Potency [4] | Potency [5] | Potency [6] | Potency [7] | Potency [8] | Potency [9] | Potency [10] | Potency [11] | Potency [12] | Potency [13] | Potency [14] | activity change, positive = activation [15] | Potency [16] | Potency [17] | Potency [18] | outcome [19] | Potency [20]
1 | Cn1c(=O)c2c(ncn2CC(O)CO)n(C)c1=O (stereo unspecified) | inactive | inactive | inactive | inactive | inactive | inactive | inactive | inactive | inactive | inactive | inactive | inactive | inactive | inactive | 6.5% [at 42.5 µM] | inactive | inactive | inactive | – | –
2 | CCCc1ccccc1 | inactive | inactive | inactive | inactive | inactive | inactive | inactive | inactive | inactive | inactive | inactive | inactive | inactive | inactive | 2.82% | inactive | inactive | inactive | inactive | –
3 | CC(=O)O[C@H]1C[C@@H]2CC[C@@H]3[C@H](CC[C@@]4(C)[C@H]3C[C@H]([N+]3(C)CCCCC3)[C@@H]4OC(C)=O)[C@@]2(C)C[C@@H]1N1CCCCC1 | inactive | inactive | inactive | inactive | inactive | inactive | inactive | – | – | inactive | inactive | inactive | inactive | – | – | inactive | inactive | inactive | inactive | inactive
4 | CC(=O)OC/C=C/c1ccccc1 | inactive | inactive | inactive | inactive | inactive | inactive | inactive | inactive | inactive | inactive | inactive | inactive | inactive | inactive | 0.279% | inactive | inactive | inactive | inactive | inactive
5 | CCCCCCCCCO | inactive | inactive | inactive | inactive | inactive | inactive | inactive | inactive | inactive | inactive | – | inactive | – | inactive | 5.42% | inactive | inactive | inactive | – | inactive
6 | CC(=O)NCCCS(=O)(=O)O | inactive | inactive | inactive | inactive | inactive | inactive | inactive | – | – | inactive | inactive | inactive | inactive | – | – | inactive | 18.9 µM (active) | inactive | inactive | –
7 | Cc1cccc(OCCOc2cccc(C)c2)c1 | inactive | inactive | inactive | inactive | inactive | 29 µM (active) | inactive | inactive | – | – | inactive | inactive | – | inactive | 10.4% | inactive | inactive | inactive | inactive | inactive
8 | CCOc1nc2cccc(C(=O)O)c2n1Cc1ccc(-c2ccccc2-c2nn[nH]n2)cc1 | inactive | inactive | inactive | inactive | inactive | inactive | inactive | inactive | – | inactive | inactive | inactive | – | inactive | 4.21% [at 42.5 µM] | inactive | inactive | inactive | inactive | inactive
9 | C=C(C)C(=O)OCCOc1ccccc1 | inactive | 35.6 µM (active) | inactive | inactive | inactive | inactive | inactive | inactive | – | – | inactive | inactive | inactive | inactive | 3.64% | inactive | inactive | inactive | inactive | inactive
10 | CCN(CC)C(C)CN1c2ccccc2Sc2ccccc21 (stereo unspecified) | inactive | inactive | inactive | inactive | inactive | inactive | inactive | – | – | inactive | inactive | inactive | inactive | – | – | inactive | inactive | inactive | inactive | inactive
11 | COC(=O)C(C)=O | inactive | inactive | inactive | inactive | inactive | inactive | inactive | inactive | – | inactive | inactive | inactive | inactive | inactive | -4.12% | inactive | inactive | inactive | inactive | –
12 | CC(O)C1CCCCC1 (stereo unspecified) | inactive | inactive | inactive | inactive | inactive | inactive | inactive | inactive | inactive | inactive | inactive | inactive | inactive | inactive | 6.48% | inactive | inactive | inactive | inactive | inactive
13 | O=C(Cl)c1c(Cl)cccc1Cl | inactive | inactive | inactive | inactive | inactive | inactive | inactive | – | – | inactive | inactive | inactive | inactive | – | – | inactive | inactive | inactive | inactive | inactive
14 | CC/C(=C\C(=N/O)C(N)=O)C(C)[N+](=O)[O-] (stereo unspecified) | inactive | inactive | inactive | inactive | inactive | inactive | inactive | inactive | inactive | inactive | inactive | – | inactive | inactive | 4.01% | inactive | inactive | inactive | – | inactive
15 | CC(=O)OCCc1ccccc1 | inactive | inactive | inactive | inactive | inactive | inactive | inactive | – | – | inactive | inactive | inactive | inactive | – | – | inactive | inactive | inactive | – | inactive
